# Results taken from PubChem BioAssay (NCATS).
# Results filed as inconclusive are left out. Where a call stands in place of a potency, no number is given. The source made the active and inactive calls. Unless noted, calls come from the whole dose curve; as a rule, active = well fitted curve in the direction sought with a large enough effect; inconclusive = small, poorly fitted or top-dose-only effect, or another doubt; inactive = no such curve, though single readings can be large; an effect the other way counts as inactive or inconclusive. Peptide text beside a SMILES is read from it.
# Columns and labels:
# [1] = qHTS Assay for Lipid Storage Modulators (AID 1519; calls by dose curve); details: Drosophila S3 cells, BODIPY lipid droplet/cell ratio, laser cytometry, cells loaded with oleic acid; for activity change, negative = inhibition: at 57.5 µM (top of the series)
# Outline: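 Cells seeded at 5,000 per well were treated with compounds over a concentration series and loaded with oleic acid (400 uM, as added). Lipid droplet fluorescence (488 nm excitation, 500-530 nm channel) was read by laser-scanning cytometry and normalized to 20 uM Triacsin C.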
# [2] = target: ATP-dependent 6-phosphofructokinase (Trypanosoma brucei brucei) (UniProt O15648); experiment: qHTS Assay to Find Inhibitors of T. brucei phosphofructokinase: hit validation (AID 492961);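 note: luminescence reports ADP formed as PFK phosphorylates fructose-6-phosphate with ATP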; details: T. brucei PFK, ADP-Glo luminescence; series mostly up to 24.3 µM
# Chain of ATP-dependent 6-phosphofructokinase (Trypanosoma brucei brucei) (O15648 whole entry, looked up): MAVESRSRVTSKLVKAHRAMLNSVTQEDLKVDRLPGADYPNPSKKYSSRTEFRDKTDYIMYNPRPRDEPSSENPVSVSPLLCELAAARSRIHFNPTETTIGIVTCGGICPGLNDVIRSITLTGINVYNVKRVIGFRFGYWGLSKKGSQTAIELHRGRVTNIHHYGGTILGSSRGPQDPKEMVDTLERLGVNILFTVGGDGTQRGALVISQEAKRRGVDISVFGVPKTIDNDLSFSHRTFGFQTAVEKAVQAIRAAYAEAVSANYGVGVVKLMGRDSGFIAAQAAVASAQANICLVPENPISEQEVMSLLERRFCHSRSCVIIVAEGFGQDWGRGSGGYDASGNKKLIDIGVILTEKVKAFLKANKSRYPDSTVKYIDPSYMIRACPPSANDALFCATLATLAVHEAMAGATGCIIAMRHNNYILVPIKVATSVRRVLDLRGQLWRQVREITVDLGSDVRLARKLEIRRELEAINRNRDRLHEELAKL
# Outline: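 PFK 1.25 nM, F6P 0.5 mM, ATP 0.1 mM, MgCl2 5 mM, 0.1 M TEA pH 8.0, Tween20 0.01%, BSA 0.1%; 45 min RT. ADP-Glo two-step detection, luminescence. qHTS titration; curve fitting with curve-class categorization.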
# [3] = target: Ubiquitin carboxyl-terminal hydrolase 1 (Homo sapiens) (UniProt O94782); experiment: Inhibitors of USP1/UAF1: Pilot qHTS (AID 504865); details: purified USP1/UAF1, Ub-rhodamine cleavage fluorescence; series mostly up to 114 µM;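 note: rhodamine fluorescence freed from ubiquitin-rhodamine substrate followed over time; top concentration of the series differs between compounds; nearly all actives have a fitted effect of over 35% in size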
# Chain of Ubiquitin carboxyl-terminal hydrolase 1 (Homo sapiens) (O94782 whole entry, looked up): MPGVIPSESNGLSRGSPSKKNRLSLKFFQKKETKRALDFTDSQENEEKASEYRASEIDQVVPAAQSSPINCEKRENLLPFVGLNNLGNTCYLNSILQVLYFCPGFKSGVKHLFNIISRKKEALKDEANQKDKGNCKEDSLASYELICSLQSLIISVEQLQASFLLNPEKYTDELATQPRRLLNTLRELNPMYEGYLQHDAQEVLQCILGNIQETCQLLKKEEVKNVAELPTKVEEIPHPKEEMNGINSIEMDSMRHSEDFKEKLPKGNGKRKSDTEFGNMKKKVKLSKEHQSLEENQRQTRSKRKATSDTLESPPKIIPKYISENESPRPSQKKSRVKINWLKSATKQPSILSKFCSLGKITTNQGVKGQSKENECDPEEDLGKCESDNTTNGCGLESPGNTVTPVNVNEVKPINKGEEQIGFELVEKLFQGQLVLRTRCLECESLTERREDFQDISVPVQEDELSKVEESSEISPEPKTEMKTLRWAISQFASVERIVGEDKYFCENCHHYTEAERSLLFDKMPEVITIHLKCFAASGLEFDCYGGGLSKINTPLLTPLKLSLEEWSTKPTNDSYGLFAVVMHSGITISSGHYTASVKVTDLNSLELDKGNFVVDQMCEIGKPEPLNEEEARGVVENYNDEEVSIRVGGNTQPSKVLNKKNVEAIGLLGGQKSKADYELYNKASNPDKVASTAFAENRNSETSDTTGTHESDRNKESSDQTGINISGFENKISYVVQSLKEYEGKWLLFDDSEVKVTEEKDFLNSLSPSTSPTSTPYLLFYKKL
# Outline: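 Kinetic fluorescence assay: 1nM USP1/UAF1, 15 min compound preincubation, then 150nM Ub-Rho; 480/540 nm.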
# [4] = target: Luciferin 4-monooxygenase (Photinus pyralis) (UniProt P08659); experiment: Biochemical firefly luciferase enzyme assay for NPC (AID 624030);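 note: purified P. pyralis luciferase at 10 nM with luciferin and ATP substrate; nearly all actives have a fitted effect of over 70% in size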; details: purified P. pyralis luciferase, luminescence, 5 min; series mostly up to 24.9 µM
# Chain of Luciferin 4-monooxygenase (Photinus pyralis) (P08659 whole entry, looked up): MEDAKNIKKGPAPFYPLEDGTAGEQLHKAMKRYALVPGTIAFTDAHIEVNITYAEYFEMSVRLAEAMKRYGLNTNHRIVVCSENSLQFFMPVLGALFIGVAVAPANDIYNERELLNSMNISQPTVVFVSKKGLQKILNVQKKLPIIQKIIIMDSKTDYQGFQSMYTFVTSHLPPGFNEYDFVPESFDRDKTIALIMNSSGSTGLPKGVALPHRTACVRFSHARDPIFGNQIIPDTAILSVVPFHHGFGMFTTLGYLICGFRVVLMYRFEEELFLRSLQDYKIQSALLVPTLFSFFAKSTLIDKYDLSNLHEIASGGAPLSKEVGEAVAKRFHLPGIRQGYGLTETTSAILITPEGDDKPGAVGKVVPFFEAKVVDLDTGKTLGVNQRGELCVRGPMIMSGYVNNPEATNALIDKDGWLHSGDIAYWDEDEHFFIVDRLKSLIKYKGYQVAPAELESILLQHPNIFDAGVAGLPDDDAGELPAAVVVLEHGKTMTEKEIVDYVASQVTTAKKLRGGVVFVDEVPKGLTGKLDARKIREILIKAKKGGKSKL
# Outline: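 Counter-screen for direct inhibition of the luciferase enzyme by approved-drug library compounds, run at 10 nM enzyme in 50 mM Tris acetate (final). Luminescence was read within 5 min of enzyme-buffer addition and normalized to PTC124 versus DMSO (0%).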
# [5] = qHTS profiling for inhibitors of Plasmodium falciparum proliferation (AID 504749); note: potency is the fitted concentration of half-maximal effect; for all read-outs here: nearly all actives have a fitted effect of over 60% in size; details: P. falciparum in erythrocytes, SYBR Green DNA, 72 h; for activity, negative = inhibition: at 28.7 µM (top of the series)
# Outline: (§1)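 Parasite proliferation within erythrocytes, 72 h exposure. Endpoint: SYBR Green I fluorescence after overnight lysis at room temperature. Controls: 0.29 uM artemisinin, DMSO.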
# 3D7 = experiment: as above; details: P. falciparum in erythrocytes, SYBR Green DNA, 72 h; series mostly up to 12.8 µM
# Outline: as §1
# AS120 = experiment: as above; details: P. falciparum in erythrocytes, SYBR Green DNA, 72 h; series mostly up to 12.8 µM
# Outline: as §1
# C2A = experiment: as above; details: P. falciparum in erythrocytes, SYBR Green DNA, 72 h; series mostly up to 12.8 µM
# Outline: as §1
# CP185 = experiment: as above; details: P. falciparum in erythrocytes, SYBR Green DNA, 72 h; series mostly up to 12.8 µM
# Outline: as §1
# CP191 = experiment: as above; details: P. falciparum in erythrocytes, SYBR Green DNA, 72 h; series mostly up to 12.8 µM
# Outline: as §1
# CP192 = experiment: as above; details: P. falciparum in erythrocytes, SYBR Green DNA, 72 h; series mostly up to 12.8 µM
# Outline: as §1
# CP217 = experiment: as above; details: P. falciparum in erythrocytes, SYBR Green DNA, 72 h; series mostly up to 12.8 µM
# Outline: as §1
# CP238 = experiment: as above; details: P. falciparum in erythrocytes, SYBR Green DNA, 72 h; series mostly up to 12.8 µM
# Outline: as §1
# CP247 = experiment: as above; details: P. falciparum in erythrocytes, SYBR Green DNA, 72 h; series mostly up to 12.8 µM
# Outline: as §1
# CP250 = experiment: as above; details: P. falciparum in erythrocytes, SYBR Green DNA, 72 h; series mostly up to 12.8 µM
# Outline: as §1
# CP262 = experiment: as above; details: P. falciparum in erythrocytes, SYBR Green DNA, 72 h; series mostly up to 12.8 µM
# Outline: as §1
# ECU = experiment: as above; details: P. falciparum in erythrocytes, SYBR Green DNA, 72 h; series mostly up to 12.8 µM
# Outline: as §1
# FAB9 = experiment: as above; details: P. falciparum in erythrocytes, SYBR Green DNA, 72 h; series mostly up to 12.8 µM
# Outline: as §1
# HB3 = experiment: as above; details: P. falciparum in erythrocytes, SYBR Green DNA, 72 h; series mostly up to 12.8 µM
# Outline: as §1
# SC27B = experiment: as above; details: P. falciparum in erythrocytes, SYBR Green DNA, 72 h; series mostly up to 12.8 µM
# Outline: as §1
# [6] = measured here: cell count channel max response
# [7] = measured here: lipid channel max response
structure (smiles),measurement,setting,value
CCOC(=O)C1=CC(OC(CC)CC)C(NC(C)=O)C(N)C1 (stereo not drawn),"activity change, negative = inhibition",[1],11.6% (inactive)
same,max response,[1]; [6],14.9%
same,max response,[1]; [7],27.8%
same,outcome,[2],inactive
same,Potency,[3],inactive
same,Potency,[4],inactive
same,"activity, negative = inhibition",[5]; parasite line A,0.564% (inactive)
same,"activity, negative = inhibition",[5]; parasite line B,-0.576% (inactive)
same,Potency,3D7,inactive
same,Potency,AS120,inactive
same,Potency,C2A,inactive
same,Potency,CP185,inactive
same,Potency,CP191,inactive
same,Potency,CP192,inactive
same,Potency,CP217,inactive
same,Potency,CP238,inactive
same,Potency,CP247,inactive
same,Potency,CP250,inactive
same,Potency,CP262,inactive
same,Potency,ECU,inactive
same,Potency,FAB9,inactive
same,Potency,HB3,inactive
same,Potency,SC27B,inactive
COC1C=CO[C@@]2(C)Oc3c(C)c(O)c4c(O)c(c(C=NN5CCN(C)CC5)c(O)c4c3C2=O)NC(=O)/C(C)=C\C=CC(C)C(O)[C@@H](C)C(O)C(C)[C@H](OC(C)=O)C1C (stereo partly drawn),"activity change, negative = inhibition",[1],-0.247% (inactive)
same,max response,[1]; [6],7.61%
same,max response,[1]; [7],10.6%
same,outcome,[2],inactive
same,Potency,[5]; parasite line A,3.98 µM (active)
same,Potency,[5]; parasite line B,3.98 µM (active)
same,Potency,3D7,2 µM (active)
same,Potency,AS120,282 nM (active)
same,Potency,C2A,8.91 µM (active)
same,Potency,CP185,3.16 µM (active)
same,Potency,CP191,2.82 µM (active)
same,Potency,CP192,4.26 µM (active)
same,Potency,CP217,5.01 µM (active)
same,Potency,CP238,3.55 µM (active)
same,Potency,CP247,3.98 µM (active)
same,Potency,CP250,6.31 µM (active)
same,Potency,CP262,2.13 µM (active)
same,Potency,ECU,282 nM (active)
same,Potency,HB3,447 nM (active)
same,Potency,SC27B,282 nM (active)
CN1CC(=O)N=C1N,"activity change, negative = inhibition",[1],4.35% (inactive)
same,max response,[1]; [6],5.89%
same,max response,[1]; [7],9.11%
same,outcome,[2],inactive
same,Potency,[3],inactive
same,Potency,[4],inactive
same,"activity, negative = inhibition",[5]; parasite line A,1.94% (inactive)
same,"activity, negative = inhibition",[5]; parasite line B,0.298% (inactive)
same,Potency,3D7,inactive
same,Potency,AS120,inactive
same,Potency,C2A,inactive
same,Potency,CP185,inactive
same,Potency,CP191,inactive
same,Potency,CP192,inactive
same,Potency,CP217,inactive
same,Potency,CP238,inactive
same,Potency,CP247,inactive
same,Potency,CP250,inactive
same,Potency,CP262,inactive
same,Potency,ECU,inactive
same,Potency,FAB9,inactive
same,Potency,HB3,inactive
same,Potency,SC27B,inactive
C[C@]12CCC(=O)C=C1CCC1C2C(=O)C[C@]2(C)C1CC[C@]2(O)C(=O)CO (stereo partly drawn),"activity change, negative = inhibition",[1],-0.346% (inactive)
same,max response,[1]; [6],22.5%
same,max response,[1]; [7],22%
same,outcome,[2],inactive
same,Potency,[3],inactive
same,Potency,[4],inactive
same,"activity, negative = inhibition",[5]; parasite line A,3.27% (inactive)
same,"activity, negative = inhibition",[5]; parasite line B,-0.753% (inactive)
same,Potency,3D7,inactive
same,Potency,AS120,inactive
same,Potency,C2A,inactive
same,Potency,CP185,inactive
same,Potency,CP191,inactive
same,Potency,CP192,inactive
same,Potency,CP217,inactive
same,Potency,CP238,inactive
same,Potency,CP247,inactive
same,Potency,CP250,inactive
same,Potency,CP262,inactive
same,Potency,ECU,inactive
same,Potency,FAB9,inactive
same,Potency,HB3,inactive
same,Potency,SC27B,inactive
CC(=O)N[C@H](CC(C)C)C(=O)O,"activity change, negative = inhibition",[1],6.38% (inactive)
same,max response,[1]; [6],8.9%
same,max response,[1]; [7],16.6%
same,outcome,[2],inactive
same,Potency,[3],inactive
same,Potency,[4],inactive
same,"activity, negative = inhibition",[5]; parasite line A,-8.85% (inactive)
same,"activity, negative = inhibition",[5]; parasite line B,9.6% (inactive)
same,Potency,3D7,inactive
same,Potency,AS120,inactive
same,Potency,C2A,inactive
same,Potency,CP185,inactive
same,Potency,CP191,inactive
same,Potency,CP192,inactive
same,Potency,CP217,inactive
same,Potency,CP238,inactive
same,Potency,CP247,inactive
same,Potency,CP250,inactive
same,Potency,CP262,inactive
same,Potency,ECU,inactive
same,Potency,FAB9,inactive
same,Potency,HB3,inactive
same,Potency,SC27B,inactive
COc1ccc2cc(C(C)CO)ccc2c1 (stereo not drawn),"activity change, negative = inhibition",[1],8.58% (inactive)
same,max response,[1]; [6],13.8%
same,max response,[1]; [7],24.6%
same,outcome,[2],inactive
same,Potency,[3],inactive
same,Potency,[4],inactive
same,"activity, negative = inhibition",[5]; parasite line A,12.4% (inactive)
same,"activity, negative = inhibition",[5]; parasite line B,6.41% (inactive)
same,Potency,3D7,inactive
same,Potency,AS120,inactive
same,Potency,C2A,inactive
same,Potency,CP185,inactive
same,Potency,CP191,inactive
same,Potency,CP192,inactive
same,Potency,CP217,inactive
same,Potency,CP238,inactive
same,Potency,CP247,inactive
same,Potency,CP250,inactive
same,Potency,CP262,inactive
same,Potency,ECU,inactive
same,Potency,FAB9,inactive
same,Potency,HB3,inactive
same,Potency,SC27B,inactive
COC(=O)C(Cc1ccccc1)NC(=O)C(N)CC(=O)O (stereo not drawn) (H-Asp-Phe-OMe; configuration not given here),"activity change, negative = inhibition",[1],5.29% (inactive)
same,max response,[1]; [6],-5.71%
same,max response,[1]; [7],3.61%
same,outcome,[2],inactive
same,Potency,[3],inactive
same,Potency,[4],inactive
same,"activity, negative = inhibition",[5]; parasite line A,0% (inactive)
same,"activity, negative = inhibition",[5]; parasite line B,12.1% (inactive)
same,Potency,3D7,inactive
same,Potency,AS120,inactive
same,Potency,C2A,inactive
same,Potency,CP185,inactive
same,Potency,CP191,inactive
same,Potency,CP192,inactive
same,Potency,CP217,inactive
same,Potency,CP238,inactive
same,Potency,CP247,inactive
same,Potency,CP250,inactive
same,Potency,CP262,inactive
same,Potency,ECU,inactive
same,Potency,FAB9,inactive
same,Potency,HB3,inactive
same,Potency,SC27B,inactive
Nc1nc2ncc(CNc3ccc(C(=O)NC(CCC(=O)O)C(=O)O)cc3)nc2c(=O)[nH]1 (stereo not drawn),"activity change, negative = inhibition",[1],5.18% (inactive)
same,max response,[1]; [6],16.9%
same,max response,[1]; [7],24.2%
same,outcome,[2],inactive
same,Potency,[3],inactive
same,Potency,[4],inactive
same,"activity, negative = inhibition",[5]; parasite line A,10.3% (inactive)
same,"activity, negative = inhibition",[5]; parasite line B,16.6% (inactive)
same,Potency,3D7,inactive
same,Potency,AS120,inactive
same,Potency,C2A,inactive
same,Potency,CP185,inactive
same,Potency,CP191,inactive
same,Potency,CP192,inactive
same,Potency,CP217,inactive
same,Potency,CP238,inactive
same,Potency,CP247,inactive
same,Potency,CP250,inactive
same,Potency,CP262,inactive
same,Potency,ECU,inactive
same,Potency,FAB9,inactive
same,Potency,HB3,inactive
same,Potency,SC27B,inactive
CCC(C)C(=O)OC1CCC=C2C=CC(C)C(CCC3CC(O)CC(=O)O3)[C@@H]21 (stereo partly drawn),"activity change, negative = inhibition",[1],0.311% (inactive)
same,max response,[1]; [6],8.24%
same,max response,[1]; [7],6.43%
same,outcome,[2],inactive
same,Potency,[4],inactive
same,"activity, negative = inhibition",[5]; parasite line A,6.36% (inactive)
same,"activity, negative = inhibition",[5]; parasite line B,-8.04% (inactive)
same,Potency,3D7,inactive
same,Potency,AS120,inactive
same,Potency,C2A,inactive
same,Potency,CP185,inactive
same,Potency,CP191,inactive
same,Potency,CP192,inactive
same,Potency,CP217,inactive
same,Potency,CP238,inactive
same,Potency,CP247,inactive
same,Potency,CP250,inactive
same,Potency,CP262,inactive
same,Potency,ECU,inactive
same,Potency,FAB9,inactive
same,Potency,HB3,inactive
same,Potency,SC27B,inactive
